From the supplement of paper PMC6853941

Tested on: MCF10A
Assay: perturbation Mahalanobis distance of morphological profile vs DMSO controls (Mahalanobis distance (SD units)); higher = stronger morphological change, active = 7 or more
Settings: screen batch: Batch1_Mahalanobis_Distance; 72 h
Protocol: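 MCF10A cells were seeded onto drugs dispensed acoustically into 384-well plates, using one dose per drug chosen from its human peak plasma concentration, and incubated for 72 h at 37 °C. Cells were stained for DNA, tubulin and mitochondria and imaged; 78 CellProfiler features were extracted, plate-normalised and compared with DMSO wells.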

| Structure (SMILES) | perturbation Mahalanobis distance |
| --- | --- |
| NC1CC1c1ccccc1 (stereo not drawn) [Tranylcypromine] (7.5 µM) | 2.27 (inactive) |
| Cc1cccc([C@H](C)c2cnc[nH]2)c1C [Dexmedetomidine] (42 µM) | 2.48 (inactive) |
| COC[C@@H](NC(C)=O)C(=O)NCc1ccccc1 [Lacosamide] (49.9 µM) | 3.59 (inactive) |
| CC(C)(O)C(=O)Nc1ccc([N+](=O)[O-])c(C(F)(F)F)c1 [Hydroxyflutamide] (27.1 µM) | 5.03 (inactive) |
| CC[C@@H](CO)NC(=O)[C@@H]1C=C2c3cccc4[nH]cc(c34)C[C@H]2N(C)C1 [Methylergonovine] (44 µM) | 2.29 (inactive) |
| CN1C[C@H](C(=O)N[C@]2(C)O[C@@]3(O)[C@@H]4CCCN4C(=O)[C@H](Cc4ccccc4)N3C2=O)C[C@@H]2c3cccc4[nH]cc(c34)C[C@H]21 [Dihydroergotamine] (74 µM) | 2.63 (inactive) |
| CN(C)C(=O)Oc1ccc[n+](C)c1 [Pyridostigmine  Bromide] (5.5 µM) | 2.83 (inactive) |
| CCC(C)C(C)(COC(N)=O)COC(N)=O (stereo not drawn) [Mebutamate] (144.2 µM) | 2.17 (inactive) |
| NCC1(CC(=O)O)CCCCC1 [Gabapentin] (122.6 µM) | 2.06 (inactive) |
| C[C@]12CC[C@H]3[C@@H](CC[C@@]45O[C@@H]4C(O)=C(C#N)C[C@]35C)[C@@H]1CC[C@@H]2O [Trilostane] (308.7 µM) | 3.36 (inactive) |
| NC(=O)CS(=O)C(c1ccccc1)c1ccccc1 (stereo not drawn) [Armodafinil] (27.1 µM) | 3.56 (inactive) |
| CCN(C(C)=O)c1cccc(-c2ccnc3c(C#N)cnn23)c1 [Zaleplon] (1.6 µM) | 2.43 (inactive) |
| O=C(O)CCCc1ccc(N(CCCl)CCCl)cc1 [Chlorambucil] (8.1 µM) | 2.75 (inactive) |
| C[C@]12CC[C@H]3[C@@H](CCC4=CC(=O)CC[C@@]43C)[C@@H]1CC[C@@H]2O [Testosterone] (0.17 µM) | 3.32 (inactive) |
| NCC(CC(=O)O)c1ccc(Cl)cc1 (stereo not drawn) [Baclofen] (4.7 µM) | 1.93 (inactive) |
| COc1cc2c(cc1OC)C1CC(=O)C(CC(C)C)CN1CC2 (stereo not drawn) [Tetrabenazine] (10 µM) | 4.2 (inactive) |
| O=C1CC[C@@]2(O)[C@H]3Cc4ccc(O)c5c4[C@@]2(CCN3CC2CC2)[C@H]1O5 [Naltrexone] (0.44 µM) | 3.73 (inactive) |
| C[C@]12Cc3cn[nH]c3C[C@@H]1CC[C@@H]1[C@@H]2CC[C@@]2(C)[C@H]1CC[C@]2(C)O [Stanozolol] (62.7 µM) | 2.14 (inactive) |
| O=[N+]([O-])O[C@H]1CO[C@H]2[C@@H]1OC[C@H]2O[N+](=O)[O-] [Isosorbide Dinitrate] (0.13 µM) | 2.18 (inactive) |

Same assay, conditions: screen batch: Batch2_Mahalanobis_Distance; 72 h

| Structure (SMILES) | perturbation Mahalanobis distance |
| --- | --- |
| NC1CC1c1ccccc1 (stereo not drawn) [Tranylcypromine] (7.5 µM) | 3.55 (inactive) |
| Cc1cccc([C@H](C)c2cnc[nH]2)c1C [Dexmedetomidine] (42 µM) | 2.42 (inactive) |
| COC[C@@H](NC(C)=O)C(=O)NCc1ccccc1 [Lacosamide] (49.9 µM) | 2.67 (inactive) |
| CC(C)(O)C(=O)Nc1ccc([N+](=O)[O-])c(C(F)(F)F)c1 [Hydroxyflutamide] (27.1 µM) | 4.63 (inactive) |
| CC[C@@H](CO)NC(=O)[C@@H]1C=C2c3cccc4[nH]cc(c34)C[C@H]2N(C)C1 [Methylergonovine] (44 µM) | 3.37 (inactive) |
| CN1C[C@H](C(=O)N[C@]2(C)O[C@@]3(O)[C@@H]4CCCN4C(=O)[C@H](Cc4ccccc4)N3C2=O)C[C@@H]2c3cccc4[nH]cc(c34)C[C@H]21 [Dihydroergotamine] (74 µM) | 3.4 (inactive) |
| CN(C)C(=O)Oc1ccc[n+](C)c1 [Pyridostigmine  Bromide] (5.5 µM) | 2.49 (inactive) |
| CCC(C)C(C)(COC(N)=O)COC(N)=O (stereo not drawn) [Mebutamate] (144.2 µM) | 3.78 (inactive) |
| NCC1(CC(=O)O)CCCCC1 [Gabapentin] (122.6 µM) | 2.79 (inactive) |
| C[C@]12CC[C@H]3[C@@H](CC[C@@]45O[C@@H]4C(O)=C(C#N)C[C@]35C)[C@@H]1CC[C@@H]2O [Trilostane] (308.7 µM) | 2.45 (inactive) |
| NC(=O)CS(=O)C(c1ccccc1)c1ccccc1 (stereo not drawn) [Armodafinil] (27.1 µM) | 2.45 (inactive) |
| CCN(C(C)=O)c1cccc(-c2ccnc3c(C#N)cnn23)c1 [Zaleplon] (1.6 µM) | 3.38 (inactive) |
| O=C(O)CCCc1ccc(N(CCCl)CCCl)cc1 [Chlorambucil] (8.1 µM) | 8.46 (active) |
| C[C@]12CC[C@H]3[C@@H](CCC4=CC(=O)CC[C@@]43C)[C@@H]1CC[C@@H]2O [Testosterone] (0.17 µM) | 3.14 (inactive) |
| NCC(CC(=O)O)c1ccc(Cl)cc1 (stereo not drawn) [Baclofen] (4.7 µM) | 1.48 (inactive) |
| COc1cc2c(cc1OC)C1CC(=O)C(CC(C)C)CN1CC2 (stereo not drawn) [Tetrabenazine] (10 µM) | 3.85 (inactive) |
| O=C1CC[C@@]2(O)[C@H]3Cc4ccc(O)c5c4[C@@]2(CCN3CC2CC2)[C@H]1O5 [Naltrexone] (0.44 µM) | 3.37 (inactive) |
| C[C@]12Cc3cn[nH]c3C[C@@H]1CC[C@@H]1[C@@H]2CC[C@@]2(C)[C@H]1CC[C@]2(C)O [Stanozolol] (62.7 µM) | 3.12 (inactive) |
| O=[N+]([O-])O[C@H]1CO[C@H]2[C@@H]1OC[C@H]2O[N+](=O)[O-] [Isosorbide Dinitrate] (0.13 µM) | 2.62 (inactive) |
